This note sets out measurements from PubChem BioAssay AID861 (The Scripps Research Institute Molecular Screening Center, 2007).

The whole screen tested about 200,000 compounds, of which about 360 (0.18%) were called active. Many of the other results were omitted from the sample, so actives are more common in it than they were. Values without a mark were called inactive. No stated cut-off is given here; in the data, active means inhibition above about 25%; inactive means the rest.

Chain of Toll-like receptor 4 (Homo sapiens) + Myeloid differentiation primary response protein MyD88 (Homo sapiens) (O00206 whole entry, looked up): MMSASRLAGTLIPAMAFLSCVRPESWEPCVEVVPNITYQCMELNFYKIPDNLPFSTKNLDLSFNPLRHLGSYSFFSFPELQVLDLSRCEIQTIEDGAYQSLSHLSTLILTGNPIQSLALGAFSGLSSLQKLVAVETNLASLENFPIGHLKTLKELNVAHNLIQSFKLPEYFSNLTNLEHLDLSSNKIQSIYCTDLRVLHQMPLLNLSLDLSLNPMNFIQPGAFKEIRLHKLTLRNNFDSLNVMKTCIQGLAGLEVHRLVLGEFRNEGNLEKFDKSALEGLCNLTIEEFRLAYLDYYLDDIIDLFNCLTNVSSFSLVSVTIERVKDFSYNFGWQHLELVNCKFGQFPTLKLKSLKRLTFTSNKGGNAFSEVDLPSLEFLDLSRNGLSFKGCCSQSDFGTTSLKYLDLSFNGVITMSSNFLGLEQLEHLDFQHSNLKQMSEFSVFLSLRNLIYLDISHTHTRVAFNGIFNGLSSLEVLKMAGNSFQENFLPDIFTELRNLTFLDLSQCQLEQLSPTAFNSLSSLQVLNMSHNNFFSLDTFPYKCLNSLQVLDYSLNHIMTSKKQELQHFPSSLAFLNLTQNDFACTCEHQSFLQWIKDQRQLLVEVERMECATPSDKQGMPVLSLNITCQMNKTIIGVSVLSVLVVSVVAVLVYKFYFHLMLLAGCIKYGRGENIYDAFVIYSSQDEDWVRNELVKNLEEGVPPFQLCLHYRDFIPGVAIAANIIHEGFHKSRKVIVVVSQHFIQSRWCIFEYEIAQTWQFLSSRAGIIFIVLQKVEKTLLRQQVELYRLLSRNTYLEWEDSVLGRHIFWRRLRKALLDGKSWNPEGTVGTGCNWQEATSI
Chain of Toll-like receptor 4 (Homo sapiens) + Myeloid differentiation primary response protein MyD88 (Homo sapiens) (Q99836 whole entry, looked up): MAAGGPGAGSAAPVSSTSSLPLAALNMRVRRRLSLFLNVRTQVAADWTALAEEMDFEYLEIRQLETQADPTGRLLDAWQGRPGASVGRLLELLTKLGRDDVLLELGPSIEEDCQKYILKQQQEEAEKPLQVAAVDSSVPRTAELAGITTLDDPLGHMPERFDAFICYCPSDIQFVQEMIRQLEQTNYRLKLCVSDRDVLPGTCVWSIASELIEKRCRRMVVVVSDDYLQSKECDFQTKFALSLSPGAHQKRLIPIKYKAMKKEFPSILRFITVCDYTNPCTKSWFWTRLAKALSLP

This assay addresses Toll-like receptor 4 (Homo sapiens) + Myeloid differentiation primary response protein MyD88 (Homo sapiens) (UniProt O00206+Q99836). Put plainly: disruptors of TLR4 binding to MyD88 – cell-based, HeLa CL3-4, BLA complementation, FRET ratio, primary screen (AID 861).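 Further: 0% = vehicle and 100% = reference inhibitor.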 To be noted: HeLa CL3-4 TLR4/MyD88 BLA complementation, at 8.4 µM, stronger effect = higher value.
As to `Cc1nc(Cl)c2oc3ccccc3c2n1`, the inhibition (as a rule, the relative decrease from the control value, in per cent) was 35.2% (active).

With `O=C(c1ccc2ccccc2n1)N1CCN(c2ccccc2Cl)CC1`, the inhibition is -7.41%.

`O=C(NCc1ccco1)c1ccc(NS(=O)(=O)c2cccc([N+](=O)[O-])c2)cc1`: the inhibition is 11.7%.

Turning to `CC(=O)Nc1ccc(S(=O)(=O)NC(C)C(=O)OCC(=O)NC2CCCC2)cc1` (stereo unspecified), the inhibition was -2.35%.

Consider `Cc1ccccc1-n1cc(CNC(=O)CC2C(=O)NCCN2C/C=C/c2ccccc2)cn1` (stereo unspecified), for which the inhibition is -13.3%.

For `CCC1C(=O)c2ccccc2N(C)C1=O` (stereo unspecified), the inhibition is 3.79%.

In the case of `CC(Oc1ccc(Br)cc1Br)C(=O)NC1CCCC1` (stereo unspecified), the inhibition is -3.01%.

Consider `CC1CCN(C(=O)c2ccc(CSc3ccc(Cl)cc3)cc2)CC1`, for which the inhibition was 2.08%.

In the case of `COC(=O)c1nc2n(n1)C(c1ccc([N+](=O)[O-])cc1)C(C(=O)Nc1ccc(Cl)cc1)=C(C)N2` (stereo unspecified), the inhibition was 4.62%.

With `Cc1ccc(NC(=O)c2ccccn2)cc1S(=O)(=O)N1CCOCC1`, the inhibition is -12.9%.

Consider `N/C(=N/O)c1cccn1Cc1ccccc1[N+](=O)[O-]`, for which the inhibition is -3.45%.

Consider `CCOc1ccc(NC(=O)CN(C)CC(=O)NC(C)c2ccccc2)cc1OCC` (stereo unspecified), for which the inhibition was -3.92%.

As for `CC1(c2ccccc2)CC(C)(C)N(C(=O)c2cc([N+](=O)[O-])cc([N+](=O)[O-])c2)c2ccccc21` (stereo unspecified), the inhibition was -16.2%.

In the case of `Cc1ccc(NC2=C(Cl)C(=O)OC2OC(=O)c2ccccc2C)cc1` (stereo unspecified), the inhibition is -14.9%.

Turning to `C=C(C)C1CC=C(C)/C(=N\NC(=O)CNc2ccccc2OC)C1` (stereo unspecified), the inhibition was 3.79%.

For `CCn1c(SCc2cc(=O)n3ccsc3n2)nc2ccccc21`, the inhibition was -21.4%.

`O=C(CO/N=C/c1ccccc1OC(F)F)NC1CCCC1`: the inhibition was 16.4%.

Consider `COC(=O)C1=NN(c2ccccc2)C2C(=O)N(c3ccccc3OC)C(=O)C12` (stereo unspecified), for which the inhibition is 0.17%.

Turning to `CCOC(=O)c1sc(NC(=O)CSc2nc(O)c(Cc3ccccc3)c(=O)[nH]2)nc1C`, the inhibition was 1.47%.

In the case of `O=C(NCCc1ccc(F)cc1)c1n[nH]c2ccccc12`, the inhibition is -4.67%.

As for `CCCCN(C(=O)COc1ccc(NC(C)=O)cc1)C1CCS(=O)(=O)C1` (stereo unspecified), the inhibition was 5.19%.

Consider `Cc1ccc(C)c(NC(=O)CCC(=O)N/N=C2/CC(=O)CC(C)(C)C2)c1`, for which the inhibition was 6.45%.

For the compound `O=C(Nc1ccc(Br)cn1)c1ccc([N+](=O)[O-])cc1Cl`, the inhibition is 0.87%.

Consider `CCOc1ccc(C(C)=O)cc1COC(=O)c1cnc(Cl)c(Cl)c1`, for which the inhibition was 15.1%.

For `CCOC(=O)c1[nH]cnc1C(=O)Nc1ccccc1C`, the inhibition is 4.26%.

As for `CC/S(CC1CC1(Cl)Cl)=N\S(=O)(=O)c1ccc(C)cc1` (stereo unspecified), the inhibition is -3.44%.
